SMILES strings stand for the structures. Active and inactive are the calls of the source. A call without a number means that no potency is given here. The call rests on the fitted dose curve. Starred links: 1 amine or outer side, 2 acyl side, 3 side chain; linkers in the order of their positions; H or OH if unused. Positions of bridges follow the written chain, without caps; N, C: chain ends. Non-standard residues stand in square brackets, D forms with d. Residues, ends and D or L forms follow the SMILES beside them. Chains are numbered I, II in the order given. Actinocin(9to1) = Cc1c2oc3c(C)ccc(C(=O)[*:1])c3nc-2c(C(=O)[*:2])c(N)c1=O; NMeV = CN[C@H](C(=O)O)C(C)C; Sar = CNCC(=O)O

A short description of this assay: qHTS assay to identify small molecule agonists of the sonic hedgehog signaling (Shh) pathway (AID 1259368).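 Further: NIH/3T3-derived 3T3Gli1-Luc cells carrying a stable Gli1-driven firefly luciferase reporter; nearly all actives have a fitted effect of over 15% in size.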 To be noted: NIH/3T3 Gli1-Luc reporter, luciferase, 24 h; series mostly up to 92.4 µM; activity change: at the top concentration. An excerpt: National Center for Advancing Translational Sciences [NCATS]
NIH Chemical Genomics Center [NCGC]
U.S. Environmental Protection Agency [EPA]
National Institutes of Environmental Health Sciences [NIEHS]
National Toxicology Program [NTP]
The sonic hedgehog (Shh) pathway is essential for normal embryonic development. Dysregulation of the Shh pathway can cause severe developmental defects in organs. Therefore chemicals that interfere with the pathway are potential developmental toxicants. A cell line designated 3T3Gli1-Luc (DMB/OARSA/CFSAN/FDA, Laurel, MD), a NIH/3T3 derived clone containing stably integrated Gli1-Luc reporter is used to detect chemical interference of the Shh pathway, by changes in the expression of the firefly Luc gene under the control of the Gli1 transcriptional response element. This cell line was used to screen Tox21 libraries for identifying and prioritizing the potential developmental toxicants that interfere Shh pathway.
3T3 Gli1-Luc cells were dispensed at 2,000 per well in 5uL of culture medium into white solid bottom 1536-well plates (Greiner Bio-One, Monroe, NC) using a Multidrop Combi (Thermo Scientific, Waltham, MA) dispenser. The assay plates were incubated at 37 C and 5% CO2 for 4hr, and then 23nL of compounds dissolved in DMSO and positive control were transferred using a Pintool station (Wako, San Diego, CA). The assay plates were incubated at 37C and 5% CO2 for 24hr. For luciferase read, 4uL of Amplite Luciferase reporter gene assay reagent (AAT Bioquest, Inc. Sunnyvale, CA) was added to each well of the assay plates using Flying Reagent Dispenser (FRD, Aurora Discovery, San Diego, CA) and incubated at room temperature for 30min. The luminescence signal was measured using a ViewLux plate reader (Perkin Elmer, Shelton, CT).
Background: qHTS replaces the single test concentration by a dilution series.
`Cc1scc2c1N(C(=O)CN1CCN(C)CC1)c1ccccc1NC2=O`: the “activity change” value is -0.766% [at 42.5 µM, active compounds read high] (inactive).
For the compound `CC(C)(C)c1ccccc1`, the “activity change” value was -1.78% (inactive).
Still for that read-out and setting: the figure for `C#CC(C)(CC)OC(=O)c1ccccc1C(=O)O` (stereo not given) is 0.187% [at 42.5 µM, active compounds read high] (inactive); for `CCC(C)(Oc1ccc(C2(c3ccc(OC(C)(CC)C(=O)O)cc3)CCCCC2)cc1)C(=O)O` (stereo not given) it is -1.22% [at 42.5 µM, active compounds read high] (inactive).
As to `CCn1c2ccccc2c2cc(N)ccc21`, the Potency result is “inactive”.
Take `CC(=O)CC(=O)Nc1ccc2[nH]c(=O)[nH]c2c1`: the “activity change” value is -1.2% (inactive).
`Cc1cccc2n[nH]nc12`: the Potency entry is “inactive”.
Same read-out and setting: with `CCCN[C@H]1CCc2nc(N)sc2C1` the entry was “inactive”.
`CC(=O)OCC1=C(C(=O)O)N2C(=O)[C@@H](NC(=O)Cc3cccs3)[C@H]2SC1`: the “activity change” value was 0.0134% [at 42.5 µM, active compounds read high] (inactive).
For `CC1=CC(=O)c2ccccc2C1=O`, the Potency result is “inactive”.
`c1ccc2n[nH]nc2c1`: the Potency result was “inactive”.
On the same count and under the same terms, with `O=C(OCc1ccccc1)c1ccc(O)cc1` the entry was “inactive”.
Same read-out and setting: the entry for `CCN(CC)c1ccc2c(C)cc(=O)oc2c1` is “inactive”; for `COC(=O)c1cccc(C(=O)OC)c1` it is “inactive”.
For the compound `CC(C)(O)CCC(C)(C)O`, the “activity change” value was 0.877% (inactive).
On to `CC(C)(C)c1ccc(O)c(C(C)(C)C)c1`, for which the Potency entry is “inactive”.
The same measure, in the same setting: the entry for `C/C=C/c1ccc(OCC)c(O)c1` is “inactive”.
For the compound `CCCCCCCCCCCCCCCCCl`, the activity change was -1.24% [at 18.9 µM, active compounds read high] (inactive).
Regarding `Cc1c2oc3c(C)ccc(C(=O)N[C@@H]4C(=O)N[C@H](C(C)C)C(=O)N5CCC[C@H]5C(=O)N(C)CC(=O)N(C)[C@@H](C(C)C)C(=O)O[C@@H]4C)c3nc-2c(C(=O)N[C@@H]2C(=O)N[C@H](C(C)C)C(=O)N3CCC[C@H]3C(=O)N(C)CC(=O)N(C)[C@@H](C(C)C)C(=O)O[C@@H]2C)c(N)c1=O` (I: T[dV]P[Sar][NMeV] / II: T[dV]P[Sar][NMeV]; ester I:1-I:C, II:1-II:C; linker I:N-II:N via Actinocin(9to1)), the “activity change” value is -6.59% [at 42.5 µM, active compounds read high] (inactive).
With `OCC(CO)N[C@H]1C[C@](O)(CO)[C@@H](O)[C@H](O)[C@H]1O`, the “activity change” value is -1.51% [at 42.5 µM, active compounds read high] (inactive).
Still for that read-out and setting: the figure for `COc1cc(C(=S)N2CCOCC2)ccc1O` is -0.597% [at 42.5 µM, active compounds read high] (inactive).
Consider `CCOc1ccc2c(c1)C(C)=CC(C)(C)N2`, for which the Potency entry was “inactive”.
For `CC[C@]1(O)C[C@@H]2CN(CCc3c([nH]c4ccccc34)[C@@](C(=O)OC)(c3cc4c(cc3OC)N(C)[C@H]3[C@@](O)(C(=O)OC)[C@H](OC(C)=O)[C@]5(CC)C=CCN6CC[C@]43[C@@H]65)C2)C1`, the Potency result is “inactive”.
In the case of `C=CS(=O)(=O)O`, the “activity change” value was 0.391% (inactive).
`C=C(C)C(=O)O`: the Potency entry is “inactive”.
On the same count and under the same terms, the entry for `CCc1ccc(C(c2ccc(CC)cc2)C(Cl)Cl)cc1` is “inactive”; for `O=C1Nc2ccccc2C1(c1ccc(O)cc1)c1ccc(O)cc1` it is “inactive”; for `O=S(=O)(O)c1ccc2nc(-c3ccccc3)[nH]c2c1` it is “inactive”.
Turning to `CC(=O)C1=C(C)[C@@H]2C[C@@]3(C1)[C@H](C)CC[C@H]3C2(C)C`, the Potency result is “inactive”.
The same measure, in the same setting: with `COc1ccc(COC(C)=O)cc1` the entry was “inactive”; with `CC(C)(C)NC(=O)[C@@H]1CN(Cc2cccnc2)CCN1C[C@@H](O)C[C@@H](Cc1ccccc1)C(=O)N[C@H]1c2ccccc2C[C@H]1O`, “inactive”.
Still for that read-out and setting: with `CN(C)c1ccc(C(=C2C=CC(=[N+](C)C)C=C2)c2ccccc2)cc1` the entry was “inactive”; with `Nc1nc2ccccc2[nH]1`, “inactive”.
On the same count and under the same terms, the entry for `CC(C)CCCCCCc1ccc(O)cc1` is “inactive”; for `CC(=O)Nc1ccc(C(=O)CCl)cc1` it is “inactive”.
With `c1ccc2cc3c(ccc4ccccc43)cc2c1`, the “activity change” value was 11% (inactive).
On the same count and under the same terms, with `c1cnc2cc3c(cc2n1)C1CNCC3C1` the figure was -0.86% [at 42.5 µM, active compounds read high] (inactive).
As to `Cc1c(O)cccc1C(=O)N[C@@H](CSc1ccccc1)[C@H](O)CN1C[C@H]2CCCC[C@H]2C[C@H]1C(=O)NC(C)(C)C`, the Potency entry was “inactive”.
Regarding `Clc1ccc2c(c1)C(N1CCNCC1)=Nc1ccccc1O2`, the Potency result is “inactive”.
On the same count and under the same terms, the entry for `CCC[C@H](N[C@@H](C)C(=O)N1[C@H](C(=O)O)C[C@@H]2CCCC[C@@H]21)C(=O)OCC` is “inactive”.

(Values after PubChem BioAssay (Tox21).)
